Compound activity deposited in PubChem by several laboratories.
A selection: hits, their analogues and other compounds. The true share with any hit is near 4.4%.
PfHsp90 set2: reduces growth (ATP signal) of yeast expressing P. falciparum Hsp90; S. cerevisiae expressing PfHsp90, BacTiter-Glo ATP, 48 h; yeast lacking PDR1 and PDR3 efflux regulators; inhibition, % at 9.4 µM; hit rate 0.32% among 310,000;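 active = every replicate shows inhibition above about 80%, whatever the replicate mean, limit read from the data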;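 also: 0% = DMSO neutral controls and 100% = 20 µM radicicol positive controls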
SUMO Mot1 rescue: SUMOylation pathway inhibition by Mot1-301 growth rescue; S. cerevisiae Mot1-301 growth rescue, ATP luminescence, 38.5C; percent above DMSO median, 100 means doubled; growth rescue, % at 18.8 µM; hit rate 1% among 320,000; AID 2716;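 active = every valid replicate shows activation above 250% relative to neutral control wells; inactive = the rest, any valid replicate at or below 250%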;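 also: OY570 slx delta 5 strain wells were the positive control but not used for scaling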
TIM10 inh: TIM10 yeast growth inhibition. S. cerevisiae TIM10 strain growth, BacTiter-Glo luminescence, 24 h. inhibition, % at 10 µM. hit rate 1.4% among 330,000. AID 463195;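 active = inhibition of 40% or more at the single tested concentration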;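 also: wild-type TIM10 isogenic control strain grown at permissive 25 °C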
tim10-1 inh: tim10-1 yeast growth inhibition. hit rate 2.2% among 330,000. inhibition, % at 20 µM. S. cerevisiae tim10-1 ts strain growth, BacTiter-Glo, 24 h;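 active = inhibition of at least 40%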;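 also: mutant grown at 25 °C; 0% = DMSO wells with yeast and 100% = wells holding no yeast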
tim23-1 inh: growth inhibitors of tim23-1 mutant yeast. S. cerevisiae tim23-1 growth, BacTiter-Glo luminescence, 24 h. inhibition, % at 20 µM. hit rate 1.3% among 330,000;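 active = growth inhibition of the mutant yeast at or above 50%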;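 also: temperature-sensitive mutant grown at 25 °C; plate controls were DMSO-treated mutant yeast for no effect and medium wells lacking yeast for full effect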
tim10-1 confirm: confirmation of tim10-1 mutant yeast growth inhibitors; AID 463213; inhibition, % at 20 µM; hit rate 56% among 7,400; shares compounds with tim10-1 inh; S. cerevisiae tim10-1 ts strain growth, BacTiter-Glo, 24 h;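 active = inhibition of yeast growth at or above a set limit in either of two repeat tests at 20 µM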;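 also: tim10-1 mutant grown at permissive 25 °C to find synthetic lethal compounds; 0% = DMSO yeast wells and 100% = medium wells without yeast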
TIM10 conf: confirmation of TIM10 yeast growth inhibitors; S. cerevisiae tim10 strain growth, BacTiter-Glo luminescence, 24 h; AID 463215; inhibition, % at 10 µM; hit rate 63% among 4,600; shares compounds with TIM10 inh;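 active = inhibition of yeast growth at or above a set limit in either of two replicates at 10 µM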;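 also: this counterscreen used the strain with wild-type TIM10; 0% = yeast with DMSO and 100% = medium wells lacking yeast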
tim23-1 confirm: confirmation of tim23-1 mutant yeast growth inhibitors; shares compounds with tim23-1 inh; S. cerevisiae tim23-1 growth, BacTiter-Glo luminescence, 24 h; inhibition, % at 20 µM; hit rate 83% among 4,400;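 active = inhibition above about 39% in either of two replicate wells at 20 µM, limit read from the data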;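 also: temperature-sensitive tim23-1 mutant grown at 25 °C; 0% = DMSO wells with yeast and 100% = medium wells without yeast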
An asterisk follows results filed as active.

`COc1cc(OC)cc(C(=O)Nc2cccc3nc(C)ccc23)c1` gave PfHsp90 set2 20, SUMO Mot1 rescue 92, TIM10 inh 3, tim10-1 inh -6 and tim23-1 inh 0.
For C[C@@]12CCC=C[C@H]1[C@H](c1ccccc1Br)N(Cc1ccccc1)C2=O the results were PfHsp90 set2 -28, TIM10 inh 40*, tim10-1 inh 43*, tim23-1 inh 63*, tim10-1 confirm 51*, TIM10 conf 48* and tim23-1 confirm 55*.
Screening COc1ccc(-c2cc(N)n(S(=O)(=O)c3c(F)c(F)c(F)c(F)c3F)n2)cc1OC returned PfHsp90 set2 -11, SUMO Mot1 rescue 138, TIM10 inh 75*, tim10-1 inh 68*, tim23-1 inh 70*, tim10-1 confirm 75*, TIM10 conf 74* and tim23-1 confirm -23.
For Cc1ccc(S(=O)(=O)N2CCC3(CC2)OCCN3S(=O)(=O)c2cccs2)cc1 the results were PfHsp90 set2 -16, SUMO Mot1 rescue 0, TIM10 inh 5, tim10-1 inh 35 and tim23-1 inh 38.
Screening COc1cc2c(cc1OC)/C(=C/c1ccc(Cl)cc1)C(=O)OC2 returned PfHsp90 set2 -31, SUMO Mot1 rescue 0, TIM10 inh 2, tim10-1 inh 41*, tim23-1 inh 55*, tim10-1 confirm 12 and tim23-1 confirm 47*.
For OC(CN1CCN(c2ccccn2)CC1)Cn1c2ccc(Cl)cc2c2cc(Cl)ccc21 (centres undefined) the results were PfHsp90 set2 -1, SUMO Mot1 rescue 117, TIM10 inh -28, tim10-1 inh 47*, tim23-1 inh 55*, tim10-1 confirm 21 and tim23-1 confirm -39.
`COc1ccc(/C=C/c2nnc(NC(=O)C(C)(C)C)s2)cc1` gave PfHsp90 set2 3, SUMO Mot1 rescue -8, TIM10 inh 30, tim10-1 inh 41*, tim23-1 inh 52*, tim10-1 confirm 31* and tim23-1 confirm 46*.
Screening N/C(=N\OC(=O)CCC1CCCC1)c1ccc(Cl)cc1 returned SUMO Mot1 rescue 32, TIM10 inh 79*, tim10-1 inh 61*, tim23-1 inh 59*, tim10-1 confirm 61*, TIM10 conf 73* and tim23-1 confirm 65*.
`CCN1/C(=C/c2ccc3ccccc3[n+]2CC)C=Cc2ccccc21` gave PfHsp90 set2 26, SUMO Mot1 rescue -18, TIM10 inh 52*, tim10-1 inh 74*, tim23-1 inh 85*, tim10-1 confirm 75*, TIM10 conf 20 and tim23-1 confirm 67*.
For CC(=O)c1cccc(NC(=O)C(C)OC(=O)c2cccc(S(=O)(=O)N3CCN(C)CC3)c2)c1 (centres undefined) the results were SUMO Mot1 rescue 9, TIM10 inh 4, tim10-1 inh -6 and tim23-1 inh 4.
`CCc1ccccc1N(CC(=O)NCc1ccco1)C(=O)CCC(=O)Nc1nccs1` gave PfHsp90 set2 -51, SUMO Mot1 rescue -13, TIM10 inh 2, tim10-1 inh -9 and tim23-1 inh 13.
For CSCc1c(C(=O)OCC(=O)NC2CCCCC2)oc2ccccc12 the results were SUMO Mot1 rescue 31, TIM10 inh 8, tim10-1 inh 30 and tim23-1 inh 25.
CCOc1cc(C(=O)OC(C)C(=O)Nc2ccc(NC(C)=O)cc2)ccc1OCC(=O)N1CCCCC1 (centres undefined) was read as PfHsp90 set2 51, SUMO Mot1 rescue 25, TIM10 inh -6, tim10-1 inh 4 and tim23-1 inh 5.
`Cn1nnc(NC(=S)NC(=O)c2cccs2)n1` gave PfHsp90 set2 -4, SUMO Mot1 rescue 9, TIM10 inh 12, tim10-1 inh -5 and tim23-1 inh 16.
`O=C(Cc1ccccc1Cl)Nc1cccc(S(=O)(=O)N2CCCCCC2)c1` gave PfHsp90 set2 0, SUMO Mot1 rescue 5, TIM10 inh 5, tim10-1 inh 16 and tim23-1 inh 30.
COc1ccc(S(=O)(=O)N2CCOCC2)cc1NC(=O)C1CC1 was read as PfHsp90 set2 -1, SUMO Mot1 rescue -25, TIM10 inh -8, tim10-1 inh 0 and tim23-1 inh -10.
Screening Cc1ccc(NC(=O)C2CCCC2)cc1S(=O)(=O)N1CCOCC1 returned PfHsp90 set2 8, SUMO Mot1 rescue -4, TIM10 inh 12, tim10-1 inh 8 and tim23-1 inh 16.
For Cc1c(NC(=O)C(C)OC(=O)c2ccc(NC(=O)CC#N)cc2)c(=O)n(-c2ccccc2)n1C (centres undefined) the results were PfHsp90 set2 -2, SUMO Mot1 rescue -10, TIM10 inh 6, tim10-1 inh 0 and tim23-1 inh 8.
For COc1ccccc1OCC(=O)Nc1nc(C)c(C)s1 the results were PfHsp90 set2 12, SUMO Mot1 rescue 95, TIM10 inh 18, tim10-1 inh 17 and tim23-1 inh 26.
CCCc1ccc(/C=C2\C(=O)c3ccccc3C(O)=C2C(=O)OCC)cc1 was read as SUMO Mot1 rescue 17, TIM10 inh 45*, tim10-1 inh 66*, tim23-1 inh 52*, tim10-1 confirm 66*, TIM10 conf 48* and tim23-1 confirm 57*.
Screening CCn1c(/C=C/c2cc(Br)ccc2O)nc2ccccc2c1=O returned PfHsp90 set2 -18, SUMO Mot1 rescue 12, TIM10 inh 58*, tim10-1 inh 67*, tim23-1 inh 63*, tim10-1 confirm 69*, TIM10 conf 59* and tim23-1 confirm 75*.
Screening CC12CCC(c3c(C(=O)O)nn(-c4ccccc4)c31)C2(C)C (centres undefined) returned PfHsp90 set2 9, SUMO Mot1 rescue -5, TIM10 inh 22, tim10-1 inh 10 and tim23-1 inh 14.
`COC(=O)c1ccc(N2CCN(c3ccccc3)CC2)nc1` gave PfHsp90 set2 -7, SUMO Mot1 rescue -7, TIM10 inh -10, tim10-1 inh -10 and tim23-1 inh 4.
Screening CCOC(=O)c1cnc(-n2nc(C)cc2C)nc1NC(C)c1ccccc1 (centres undefined) returned SUMO Mot1 rescue 741, TIM10 inh 53*, tim10-1 inh 44*, tim23-1 inh 54*, tim10-1 confirm 30, TIM10 conf 57* and tim23-1 confirm 45*.
O=C(Nc1ncc([N+](=O)[O-])s1)c1ccccc1Br was read as PfHsp90 set2 -67, SUMO Mot1 rescue 23, TIM10 inh 23, tim10-1 inh 29 and tim23-1 inh 25.
`O=[N+]([O-])c1ccc(/C=N/NC(=S)Nc2ccccc2F)o1` gave PfHsp90 set2 -8, SUMO Mot1 rescue -2, TIM10 inh 43*, tim10-1 inh 56*, tim23-1 inh 55*, tim10-1 confirm 47*, TIM10 conf -6 and tim23-1 confirm 58*.
